Experimental data published in PubChem BioAssay (NCI).
About 79,000 compounds went through this panel and 15% of them were active in at least one assay; those are over-represented in the sample as a whole. Values without a mark were called inactive. Active and inactive are the calls of the source. Cut-off read from the data, not from the text of the source: active = growth inhibition above about 70%; inactive = the rest.

How the values were obtained:
[1] = NCI Yeast Anticancer Drug Screen. Data for the rad50 strain (AID 155);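 note: 0% = growth of vehicle-only cultures of the same strain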; settings: S. cerevisiae rad50 strain growth inhibition, active compounds read high
Method in brief: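 Yeast carrying a defined DNA repair defect were exposed to test compounds, and growth was compared with vehicle-treated controls to give percent inhibition.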

[2] = NCI Yeast Anticancer Drug Screen. Data for the mec2-1 strain (AID 157); settings: S. cerevisiae mec2-1 strain, active compounds read high
Method in brief: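 Each compound was tested on mec2-1 yeast, a strain altered in DNA damage repair or cell cycle control. Growth inhibition is reported relative to vehicle.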

[3] = NCI Yeast Anticancer Drug Screen. Data for the sgs1 mgt1 strain (AID 161);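 note: 0% = growth of cultures given vehicle only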; settings: S. cerevisiae sgs1 mgt1 strain, active compounds read high
Method in brief: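 Mutant yeast exposed to compound; growth scored against vehicle-only wells.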

[4] = NCI Yeast Anticancer Drug Screen. Data for the cln2 rad14 strain (AID 165);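 note: 0% = growth equal to vehicle treated cultures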; settings: S. cerevisiae cln2 rad14 strain, active compounds read high
Method in brief: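 Test compounds were added to cln2 rad14 yeast cultures; inhibition of growth was then determined by comparison with vehicle treatment.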

[5] = NCI Yeast Anticancer Drug Screen. Data for the bub3 strain (AID 167); settings: S. cerevisiae bub3 mutant strain, active compounds read high
Method in brief: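 Compounds were applied to a genetically altered yeast strain carrying a cell-cycle control defect. Growth inhibition was scored against vehicle-treated controls.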

[6] = NCI Yeast Anticancer Drug Screen. Data for the mlh1 rad18 strain (AID 175); settings: S. cerevisiae mlh1 rad18 strain growth inhibition, active compounds read high
Method in brief: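 Inhibition values reflect reduced growth of mutant yeast versus vehicle-treated controls following compound exposure; the mutations affect DNA damage repair.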

[7] = at 5.0 µM (retest, dose inferred, filed as 0.5)
[8] = at 50.0 µM (retest, dose inferred, filed as 5.0)

## O=C1C(=O)c2ccccc2C=C1C1CCCCC1
[1]; [7]
  growth inhibition: 13%
[1]; [8]
  growth inhibition: 64%
[1]; at 50.0 µM
  growth inhibition: 85% (active)
[2]; [7]
  growth inhibition: 19%
[2]; [8]
  growth inhibition: 72% (active)
[2]; at 50.0 µM
  growth inhibition: 78.2% (active)
[3]; [7]
  growth inhibition: 14%
[3]; [8]
  growth inhibition: 63%
[3]; at 50.0 µM
  growth inhibition: 91% (active)
[4]; [7]
  growth inhibition: 1%
[4]; [8]
  growth inhibition: 43%
[4]; at 50.0 µM
  growth inhibition: 71.5% (active)
[5]; [7]
  growth inhibition: 6%
[5]; [8]
  growth inhibition: 63%
[5]; at 50.0 µM
  growth inhibition: 64%
[6]; [7]
  growth inhibition: 18%
[6]; [8]
  growth inhibition: 80% (active)
[6]; at 50.0 µM
  growth inhibition: 91% (active)

## CC(=O)N(O)c1ccc2c(c1)Cc1cc(F)ccc1-2
[1]; [7]
  growth inhibition: 75% (active)
[1]; [8]
  growth inhibition: 37%
[1]; at 50.0 µM
  growth inhibition: 97% (active)
[2]; [7]
  growth inhibition: 34%
[2]; [8]
  growth inhibition: 29%
[2]; at 50.0 µM
  growth inhibition: 94% (active)
[3]; [7]
  growth inhibition: 65%
[3]; [8]
  growth inhibition: 35%
[3]; at 50.0 µM
  growth inhibition: 97.1% (active)
[4]; [7]
  growth inhibition: 45%
[4]; [8]
  growth inhibition: 21%
[4]; at 50.0 µM
  growth inhibition: 92.5% (active)
[5]; [7]
  growth inhibition: -14%
[5]; [8]
  growth inhibition: 80% (active)
[5]; at 50.0 µM
  growth inhibition: 97.8% (active)
[6]; [7]
  growth inhibition: 49%
[6]; [8]
  growth inhibition: 57%
[6]; at 50.0 µM
  growth inhibition: 96.5% (active)

## COCCOC1=C(Cl)C(=O)c2c(O)ccc(O)c2C1=O
[1]; [7]
  growth inhibition: 97% (active)
[1]; [8]
  growth inhibition: 98% (active)
[1]; at 50.0 µM
  growth inhibition: 90.5% (active)
[2]; [7]
  growth inhibition: 99% (active)
[2]; [8]
  growth inhibition: 98% (active)
[2]; at 50.0 µM
  growth inhibition: 90.7% (active)
[3]; [7]
  growth inhibition: 94% (active)
[3]; [8]
  growth inhibition: 99% (active)
[3]; at 50.0 µM
  growth inhibition: 92.4% (active)
[4]; [7]
  growth inhibition: 69%
[4]; [8]
  growth inhibition: 99% (active)
[4]; at 50.0 µM
  growth inhibition: 90.5% (active)
[5]; [7]
  growth inhibition: 100% (active)
[5]; [8]
  growth inhibition: 99% (active)
[5]; at 50.0 µM
  growth inhibition: 90.3% (active)
[6]; [7]
  growth inhibition: 99% (active)
[6]; [8]
  growth inhibition: 98% (active)
[6]; at 50.0 µM
  growth inhibition: 89.2% (active)

## CCCN(CCC)C(=O)c1cccc2ccccc12
[1]; [7]
  growth inhibition: 3%
[1]; [8]
  growth inhibition: 7%
[1]; at 50.0 µM
  growth inhibition: 6.8%
[2]; [7]
  growth inhibition: 4%
[2]; [8]
  growth inhibition: 6%
[2]; at 50.0 µM
  growth inhibition: -19.1%
[3]; [7]
  growth inhibition: 1%
[3]; [8]
  growth inhibition: 9%
[3]; at 50.0 µM
  growth inhibition: 44.5%
[4]; [7]
  growth inhibition: 3%
[4]; [8]
  growth inhibition: 22%
[4]; at 50.0 µM
  growth inhibition: -1.9%
[5]; [7]
  growth inhibition: 6%
[5]; [8]
  growth inhibition: 28%
[5]; at 50.0 µM
  growth inhibition: 27.2%
[6]; [7]
  growth inhibition: 6%
[6]; [8]
  growth inhibition: 7%
[6]; at 50.0 µM
  growth inhibition: 7.5%

## O=C(C[n+]1ccccc1Cl)c1ccc(F)cc1
[1]; [7]
  growth inhibition: -3%
[1]; [8]
  growth inhibition: 99% (active)
[1]; at 50.0 µM
  growth inhibition: -8%
[2]; [7]
  growth inhibition: -1%
[2]; [8]
  growth inhibition: 100% (active)
[2]; at 50.0 µM
  growth inhibition: -0.8%
[3]; [7]
  growth inhibition: -1%
[3]; [8]
  growth inhibition: 99% (active)
[3]; at 50.0 µM
  growth inhibition: 11.7%
[4]; [7]
  growth inhibition: -3%
[4]; [8]
  growth inhibition: 99% (active)
[4]; at 50.0 µM
  growth inhibition: 79.5% (active)
[5]; [7]
  growth inhibition: 4%
[5]; [8]
  growth inhibition: 99% (active)
[5]; at 50.0 µM
  growth inhibition: 1.45%
[6]; [7]
  growth inhibition: -1%
[6]; [8]
  growth inhibition: 99% (active)
[6]; at 50.0 µM
  growth inhibition: -12%

## Cc1ccc(S(=O)(=O)/C=C/C(=O)c2ccc3ccccc3c2)cc1
[1]; [7]
  growth inhibition: 83% (active)
[1]; [8]
  growth inhibition: 86% (active)
[1]; at 50.0 µM
  growth inhibition: 97.2% (active)
[2]; [7]
  growth inhibition: 96% (active)
[2]; [8]
  growth inhibition: 95% (active)
[2]; at 50.0 µM
  growth inhibition: 98.4% (active)
[3]; [7]
  growth inhibition: 84% (active)
[3]; [8]
  growth inhibition: 96% (active)
[3]; at 50.0 µM
  growth inhibition: 95.9% (active)
[4]; [7]
  growth inhibition: 20%
[4]; [8]
  growth inhibition: 91% (active)
[4]; at 50.0 µM
  growth inhibition: 96.5% (active)
[5]; [7]
  growth inhibition: 47%
[5]; [8]
  growth inhibition: 96% (active)
[5]; at 50.0 µM
  growth inhibition: 94.5% (active)
[6]; [7]
  growth inhibition: 88% (active)
[6]; [8]
  growth inhibition: 95% (active)
[6]; at 50.0 µM
  growth inhibition: 97.1% (active)

## O=C(C1=Cc2ccccc2OC1)N1CCN(c2cccc(Cl)c2)CC1
[1]; [7]
  growth inhibition: -1%
[1]; [8]
  growth inhibition: 96% (active)
[1]; at 50.0 µM
  growth inhibition: 49.3%
[2]; [7]
  growth inhibition: -6%
[2]; [8]
  growth inhibition: 98% (active)
[2]; at 50.0 µM
  growth inhibition: 35.9%
[3]; [7]
  growth inhibition: 1%
[3]; [8]
  growth inhibition: 97% (active)
[3]; at 50.0 µM
  growth inhibition: 72.2% (active)
[4]; [7]
  growth inhibition: -6%
[4]; [8]
  growth inhibition: 97% (active)
[4]; at 50.0 µM
  growth inhibition: 57.8%
[5]; [7]
  growth inhibition: 10%
[5]; [8]
  growth inhibition: 97% (active)
[5]; at 50.0 µM
  growth inhibition: 89.5% (active)
[6]; [7]
  growth inhibition: -12%
[6]; [8]
  growth inhibition: 97% (active)
[6]; at 50.0 µM
  growth inhibition: 71.2% (active)

## O=C(CCCCCCCCCCc1ccccc1)c1c(O)cccc1O
[1]; [7]
  growth inhibition: 37%
[1]; [8]
  growth inhibition: 96% (active)
[1]; at 50.0 µM
  growth inhibition: 82.7% (active)
[2]; [7]
  growth inhibition: 29%
[2]; [8]
  growth inhibition: 97% (active)
[2]; at 50.0 µM
  growth inhibition: 89% (active)
[3]; [7]
  growth inhibition: 45%
[3]; [8]
  growth inhibition: 97% (active)
[3]; at 50.0 µM
  growth inhibition: 87.2% (active)
[4]; [7]
  growth inhibition: 24%
[4]; [8]
  growth inhibition: 95% (active)
[4]; at 50.0 µM
  growth inhibition: 83.3% (active)
[5]; [7]
  growth inhibition: 41%
[5]; [8]
  growth inhibition: 97% (active)
[5]; at 50.0 µM
  growth inhibition: 85.4% (active)
[6]; [7]
  growth inhibition: 39%
[6]; [8]
  growth inhibition: 95% (active)
[6]; at 50.0 µM
  growth inhibition: 79.3% (active)

## CC1=Nc2ccccc2C1C(Cc1ccccc1N)c1c(C)[nH]c2ccccc12 (configuration not stated)
[1]; [7]
  growth inhibition: 15%
[1]; [8]
  growth inhibition: 97% (active)
[1]; at 50.0 µM
  growth inhibition: 95.6% (active)
[2]; [7]
  growth inhibition: 16%
[2]; [8]
  growth inhibition: 95% (active)
[2]; at 50.0 µM
  growth inhibition: 95.4% (active)
[3]; [7]
  growth inhibition: 11%
[3]; [8]
  growth inhibition: 90% (active)
[3]; at 50.0 µM
  growth inhibition: 88.8% (active)
[4]; [7]
  growth inhibition: 15%
[4]; [8]
  growth inhibition: 98% (active)
[4]; at 50.0 µM
  growth inhibition: 94.5% (active)
[5]; [7]
  growth inhibition: 7%
[5]; [8]
  growth inhibition: 95% (active)
[5]; at 50.0 µM
  growth inhibition: 89.6% (active)
[6]; [7]
  growth inhibition: 11%
[6]; [8]
  growth inhibition: 96% (active)
[6]; at 50.0 µM
  growth inhibition: 97% (active)
